Most compounds without a hit are left out; they make up all but 15% or so of the library.
ELG1 DNA repair – qHTS screen for small molecules that inhibit ELG1-dependent DNA repair in human embryonic kidney (HEK293T) cells expressing luciferase-tagged ELG1. HEK293T ELG1-luciferase reporter, luminescence, 16 h; DNA damage induced by 5-fluorouridine. Potency, µM (top dose mostly 46.1 µM), inactives show top-dose activity change, negative = inhibition, usual class: inhibitors. hit rate 2.3% among 330,000. AID 504467, 2011; further: nearly all actives have a fitted effect of over 55% in size
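Step one: seed 2,000 cells per well. Step two: pin-transfer compound or DMSO alongside 5-fluorouridine. Step three: incubate 16 hr, 37 °C, 5% CO2. Step four: add ONE-Glo, wait 30 min, read luminescence.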
DT40 TDP1 no CPT – qHTS for Inhibitors of human tyrosyl-DNA phosphodiesterase 1 (TDP1): qHTS in cells in absence of CPT; DT40 Tdp1-/- hTDP1 cells, no CPT, ATP luminescence, 48 h; Potency, µM (highest dose often 46.2 µM), inactives show at the top dose activity change, negative = growth inhibition, actives largely listed as inhibitors; hit rate 15% among 420,000; AID 686978, 2013; further: nearly all actives have a fitted effect of over 55% in size
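No-CPT arm: Tdp1-/-;hTDP1 DT40 cells (400/well) plus compounds, incubated ≥48 hr at 37 °C. Readout CellTiter-Glo luminescence.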
Gal4-VP16 FLuc – VP16 counterscreen qHTS for inhibitors of ROR gamma transcriptional activity. Drosophila S2 Gal4-VP16 UAS-luciferase, luminescence, 20 h. Potency, µM (top dose mostly 53.6 µM), inactives show at the highest dose activity, negative = inhibition, most hits filed as inhibitors. hit rate 3.5% among 310,000. AID 2546, 2010;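 further: Gal4-VP16 expression switched on by copper sulfate through the metallothionein promoter; nearly all actives have a fitted effect of over 50% in size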
TDP1 cell CPT – qHTS for Inhibitors of human tyrosyl-DNA phosphodiesterase 1 (TDP1): qHTS in cells in presence of CPT | chicken DT40 Tdp1-/-;hTDP1 cells + 20 nM CPT, ATP luminescence, 48 h | Potency, µM (doses to about 46.2 µM), inactives show at the top dose activity change, negative = growth inhibition, actives largely listed as inhibitors | hit rate 12% among 420,000 | AID 686979, 2013; further: nearly all actives have a fitted effect of over 55% in size
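Chicken DT40 Tdp1-/- cells complemented with human TDP1, 400 cells/well, exposed to compounds plus 20 nM camptothecin for at least 48 h at 37 C; viability read as ATP content by CellTiter-Glo luminescence.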
RORgamma inh – qHTS for inhibitors of ROR gamma transcriptional activity | Drosophila S2 Gal4-RORgamma UAS-luciferase reporter, 20 h | Potency, µM (highest dose often 53.6 µM), for inactives: top-dose activity change, negative = inhibition, hits mostly inhibitors | hit rate 5.4% among 310,000 | AID 2551, 2010; further: nearly all actives have a fitted effect of over 60% in size
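Drosophila Schneider cells stably carrying a metallothionein-driven Gal4 DBD–ROR gamma fusion and a UAS-Photinus luciferase reporter were exposed to compound for 1 hr, then induced with copper sulfate (700 uM final) for 20 hr at ambient temperature before luminescence reading.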
12-LOX inh – Primary qHTS assay for inhibitors of human arachidonate 12S-lipoxygenase (ALOX12): Round 2; Polyunsaturated fatty acid lipoxygenase ALOX12 (Homo sapiens), P18054; purified 12hLO, xylenol orange hydroperoxide absorbance; Potency, µM (highest dose often 108 µM), for inactives: at the highest dose activity change, negative = inhibition, hits mostly inhibitors; hit rate 1.1% among 580,000
Target sequence (P18054 whole entry, looked up): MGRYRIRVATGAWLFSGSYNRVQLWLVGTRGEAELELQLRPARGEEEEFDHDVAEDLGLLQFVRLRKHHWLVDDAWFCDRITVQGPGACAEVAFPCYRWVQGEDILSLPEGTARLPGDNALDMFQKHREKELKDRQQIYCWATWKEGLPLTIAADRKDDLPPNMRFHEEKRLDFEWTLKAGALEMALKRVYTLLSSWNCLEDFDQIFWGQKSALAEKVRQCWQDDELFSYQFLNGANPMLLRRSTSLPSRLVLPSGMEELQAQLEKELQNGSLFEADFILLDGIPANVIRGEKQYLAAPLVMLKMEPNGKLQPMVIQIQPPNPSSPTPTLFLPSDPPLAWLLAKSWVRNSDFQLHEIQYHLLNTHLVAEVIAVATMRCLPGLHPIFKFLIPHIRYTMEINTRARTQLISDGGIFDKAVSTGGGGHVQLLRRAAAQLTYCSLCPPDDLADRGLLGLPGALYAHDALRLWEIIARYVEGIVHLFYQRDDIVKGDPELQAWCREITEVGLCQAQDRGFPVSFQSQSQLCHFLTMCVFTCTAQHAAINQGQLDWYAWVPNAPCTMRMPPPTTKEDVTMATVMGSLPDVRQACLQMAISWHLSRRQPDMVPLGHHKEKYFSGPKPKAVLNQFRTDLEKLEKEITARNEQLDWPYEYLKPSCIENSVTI
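Purified human 12hLO at 150 nM in 25 mM Hepes, 0.01% Triton X-100, pH 7.0, preincubated 15 min at room temperature with compound. Reaction started with 40 uM arachidonic acid, 30 min at room temperature. Hydroperoxide measured by Fe-xylenol orange, 573/405 nm absorbance ratio.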
Active calls of the source: *; ? = inconclusive; · = no result shown; [ ] = another dose, or the depositor's remark. The call rests on the fitted dose curve; in most records, active means well fitted curve in the direction sought with a large enough effect; inconclusive means small, poorly fitted or top-dose-only effect, or another doubt; inactive means no such curve, though single readings can be large; an effect the other way counts as inactive or inconclusive. On the % scale 0 is the no-effect control and ±100 the full control effect; potency means the concentration at half of the fitted maximal effect.

SMILES | ELG1 DNA repair | DT40 TDP1 no CPT | Gal4-VP16 FLuc | TDP1 cell CPT | RORgamma inh | 12-LOX inh
O=S1(=O)CCC(Cc2nc(-c3ccccn3)nn2Cc2ccccc2)C1 (stereo not given) | · | · | · | · | · | 11%
CC(C)CCn1c(N2CCN(CCCc3ccccc3)CC2)nc2c1c(=O)[nH]c(=O)n2C | · | · | · | · | · | -26%
CC(C)(C)NC(=O)c1cnn(-c2ccccc2)c1NC(=O)c1ccccc1 | ? | 1% | 5% | -10% | 2% | -1%
CCc1ccc(-n2c(Cc3ccccc3)nnc2SCc2nc(-c3cccs3)no2)cc1 | · | 16µM* | · | 23µM* | · | -28%
Cc1ccc2c(CSc3nc4ccccc4c(=O)n3CCCO)cc(=O)oc2c1C | ? | 23µM* | -26% | ? | -4% | ?
S=c1[nH]cc(-c2ccc(Cl)cc2)n1Cc1ccccc1 | 19% | 19% | 2.8µM* | -4% | 2.5µM* | -14%
O=C(Nc1nc(-c2ccc(F)c(F)c2)cs1)c1ccc(OCC2CCCO2)cc1 (stereo not given) | ? | ? | -5% | ? | -18% | -16%
CC1CCN(c2ccc(NC(=O)Cc3ccccc3)cc2)CC1 | ? | -15% | -15% | -18% | 24% | -4%
O=C(c1ccc2c(c1)N(Cc1ccc(F)cc1)C(=O)c1ccccc1S2(=O)=O)N1CCC(Cc2ccccc2)CC1 | · | 5.2µM* | · | 5.8µM* | · | -9%
CC1=C[C@@H](CC#N)[C@H](C(C)C)C[C@H]1CC(=O)N1CCN(c2cnccn2)CC1 | · | · | · | · | · | 35%[176 µM]
CCOC(=O)N/N=C(/C)c1ccc([N+](=O)[O-])o1 | -12% | · | -7% | · | -23% | 7%[57.4 µM]
CC(C)Cc1cc(C(=O)NCC2(c3ccccc3F)CCCC2)on1 | · | · | · | · | · | 27%
O=C(NCCc1ccccc1)c1ccc2nc(-c3ccco3)c(-c3ccco3)nc2c1 | ? | 18µM* | -5% | 21µM* | -27% | ·
CCCCCCCCCCCCCCC | · | · | · | · | · | 0%[176 µM]
Cc1ccc(C)c(Cn2c(SCC(=O)NCc3ccccc3)nc3ccccc32)c1 | · | 18µM* | · | ? | · | -22%
O=C(c1sccc1-c1ccccc1)N1CCN(S(=O)(=O)c2ccccc2F)CC1 | -13% | ? | · | 15µM* | · | 22%
COc1c(F)c(F)c(C(=O)Nc2ccccc2N2CCN(C(=O)C(C)C)CC2)c(F)c1F | ? | ? | -25% | -6% | -9% | ?
CCOC(=O)c1cc2c(ccn2C)n1CC(=O)N1CCC(Cc2ccccc2)CC1 | ? | 18µM* | 0% | 23µM* | 0% | ?
CC(C(=O)NN=C(c1ccccc1)c1ccccc1)N1CCOCC1 (stereo not given) | 0% | 16µM* | -16%[10 µM] | ? | 30% | 2%
Cc1nc(C)c(-c2csc(Nc3ccc(Cl)cn3)n2)s1 | · | ? | · | 18µM* | · | -16%
Cc1cccc(NC(=O)CN2CCC(C(=O)c3ccc4c(c3)OCCO4)CC2)c1 | -26% | 16µM* | ? | ? | 42% | 8%
CCc1nc(CN2CCCC(C(=O)Nc3ccc(-c4cccc(OC)c4)cc3)C2)c(C)[nH]1 (stereo not given) | · | ? | · | ? | · | 4%
Cc1cccc(Nc2nnc(SC(C)C#N)s2)c1C (stereo not given) | · | · | · | · | · | -1%
c1ccc(Cn2nnc3c(N4CCCCCC4)ncnc32)cc1 | ? | 16µM* | -16% | ? | ? | -13%

High-throughput results: PubChem BioAssay, National Center for Advancing Translational Sciences (NCATS)
